The whole screen tested about 310,000 compounds, of which about 14,000 (4.5%) showed an effect of 50% or more. Effects have a minus sign here. This is one part of a sample in which strong results are shown more often than they occur.
The compounds below were run against human ether-à-go-go-related gene (hERG) potassium channel (human, UniProt Q12809) (assay: primary screen, population patch clamp on CHO cells stably expressing hERG; higher = less effect of the substance).
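Further: peak tail current of the secondary pulse compared with the same well before compound.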

Chain of human ether-à-go-go-related gene (hERG) potassium channel (Q12809 whole entry, looked up): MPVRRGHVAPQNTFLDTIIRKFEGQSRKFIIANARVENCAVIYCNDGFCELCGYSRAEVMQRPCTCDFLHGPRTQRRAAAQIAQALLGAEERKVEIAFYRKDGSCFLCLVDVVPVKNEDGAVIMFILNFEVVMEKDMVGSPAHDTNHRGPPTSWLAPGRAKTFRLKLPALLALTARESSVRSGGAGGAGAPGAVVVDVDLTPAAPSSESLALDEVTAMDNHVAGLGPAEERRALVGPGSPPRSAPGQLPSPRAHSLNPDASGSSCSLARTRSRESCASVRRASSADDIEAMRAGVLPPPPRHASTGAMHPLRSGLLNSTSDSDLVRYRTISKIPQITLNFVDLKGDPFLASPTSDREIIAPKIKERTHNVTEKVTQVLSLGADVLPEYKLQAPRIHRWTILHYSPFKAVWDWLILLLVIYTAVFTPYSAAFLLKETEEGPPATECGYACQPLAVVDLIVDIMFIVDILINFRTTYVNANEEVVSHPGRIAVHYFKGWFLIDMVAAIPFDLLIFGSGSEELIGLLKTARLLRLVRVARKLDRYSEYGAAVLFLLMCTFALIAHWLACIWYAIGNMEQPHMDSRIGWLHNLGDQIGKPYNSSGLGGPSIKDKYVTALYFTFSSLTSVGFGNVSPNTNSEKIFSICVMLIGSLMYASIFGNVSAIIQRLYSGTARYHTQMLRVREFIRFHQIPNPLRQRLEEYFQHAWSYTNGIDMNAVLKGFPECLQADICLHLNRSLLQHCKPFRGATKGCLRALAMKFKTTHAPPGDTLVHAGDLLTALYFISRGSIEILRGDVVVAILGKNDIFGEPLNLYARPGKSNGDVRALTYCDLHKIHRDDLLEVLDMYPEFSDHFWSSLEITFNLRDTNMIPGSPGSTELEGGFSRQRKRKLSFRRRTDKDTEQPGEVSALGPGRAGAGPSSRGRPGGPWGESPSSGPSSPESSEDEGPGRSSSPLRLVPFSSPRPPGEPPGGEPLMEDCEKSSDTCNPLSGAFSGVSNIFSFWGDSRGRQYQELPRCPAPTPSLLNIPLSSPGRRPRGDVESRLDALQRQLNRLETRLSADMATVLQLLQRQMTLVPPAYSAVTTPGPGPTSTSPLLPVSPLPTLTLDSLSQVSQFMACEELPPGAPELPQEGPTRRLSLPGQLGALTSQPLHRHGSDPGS

Structure (SMILES)	hERG current change (%, negative = inhibition) at 10uM [%]
Cc1cc(NC(=O)c2cc([N+](=O)[O-])cc([N+](=O)[O-])c2)n(-c2ccccc2)n1	7.63
COc1ccc(NC(=O)C2CC2)cc1-n1cnnn1	5.86
CC1CCCC(C)N1CCCNC(=O)c1ccc2nc(N3CCOCC3)sc2c1 (centres unmarked)	-10.3
O=C(CSc1nnc(COc2ccc(Cl)cc2)o1)NC1CC2CCC1C2 (centres unmarked)	11.5
O=C(c1cccc(S(=O)(=O)Nc2ccccc2Cl)c1)N1CCC1	-0.443
O=C(NCCNC1CCC(c2ccccc2)CC1)c1ccc(F)cc1 (centres unmarked)	-58.3
Cc1nnc(SC(C)C(=O)Nc2ccc(Cl)cn2)n1Cc1ccccc1 (centres unmarked)	-17.3
CCCCN(CC)CCCNC(=O)c1cc2cc3ccc(OC)cc3nc2o1	-64.5
CC(NS(=O)(=O)c1ccc(Cl)cc1)C(=O)Nc1ccc2c(c1)OCCO2 (centres unmarked)	-19.4
Cc1ccc(S(=O)(=O)N2CCCCC2)cc1NC(=O)Cn1ccc(C(F)(F)F)n1	-8.63
O=C(NCCCN1CCOCC1)c1cnn2c(-c3ccccc3)cc(-c3ccccc3)nc12	-41.3
NS(=O)(=O)c1ccc(CCNc2nc(CN3CCOCC3)nc3sc4c(c23)CCC4)cc1	-31.2
Cc1ccc2nc(N(CCCN(C)C)C(=O)CCc3ccccc3)sc2c1.Cl	-66
CC(C)NCCCCOc1ccc(Br)cc1Cl.O=C(O)C(=O)O	-64.6
Cl.OCCNCc1cc(Br)ccc1OCc1ccc(F)cc1	-49.7
Cc1ccc(OCC(=O)N2CCN(S(=O)(=O)c3ccccc3)CC2)c([N+](=O)[O-])n1	-45.8
Cc1noc(C)c1COc1cccc(C(=O)NCc2ccccc2Cl)c1	-11.3
Cc1cc(C)nc(OC(C(=O)O)C(OCc2ccccc2)(c2ccccc2)c2ccccc2)n1 (centres unmarked)	21.7
CCN1CCCC1CNC(=O)c1cc(N)ccc1OC.O.O=C(O)C(=O)O (centres unmarked)	13.5
COc1cccc(-c2ccc(NC(=O)C3CCCN(Cc4cc(C)[nH]n4)C3)cc2)c1 (centres unmarked)	-36.5
Cc1oc(-c2cccc(Cl)c2)nc1CS(=O)(=O)CC(=O)NCc1ccco1	-28.2
CCC(=O)N1CCc2cc(OC)c(OC)cc2C1COc1ccc(C(=O)OC)cc1 (centres unmarked)	-1.37
COc1ccc(C(C)=O)cc1COC(=O)c1cc(C)nc2ccccc12	13.6
Cc1ccc(C(=O)Nc2nc3ccccc3s2)s1	8.75
O=C(NC(Cc1c[nH]c2ccccc12)C(=O)N/N=C/c1ccc(Br)cc1)c1cccs1 (centres unmarked)	8.02

Structure (SMILES)	hERG current change (%, negative = inhibition) at 10uM [%]
Cc1ccc(Cn2c(=O)n(-c3ccccc3)c(=O)c3ccc(C(=O)NCc4ccco4)cc32)cc1	-10.1
COCCn1c(C)nnc1SCC(=O)NNC(=O)c1ccc(Cl)cc1	16.4
CCOC(=O)N1CCN(CCCc2ccccc2)CC1	-6.26
CCN(CC)CCN(Cc1cc2cc3c(cc2[nH]c1=O)OCCO3)C(=O)NC1CCCCC1	-28.7
CCOC(=O)c1sc(=S)n(C)c1C	12
CC(C)(C)OC(=O)NC(CC(=O)OCc1ccccc1)C(=O)O (centres unmarked)	10.1
COCCN1Cc2cccc(C(=O)Nc3cccnc3)c2C1=O	-32.6
Cn1cnc2c(oc3ccccc32)c1=O	9.26
CCN(CC)CCNc1ncnc2c1[nH]c1ccc(OC)cc12	-63.4
CCn1cc(C(=O)NCCCN2CCC(C)CC2)c(=O)c2cc(S(=O)(=O)N3CCCC3)ccc21	-7.61
O=S(=O)(c1ccc2c(c1)OCCO2)N1CCC(n2cnc3cc(F)ccc32)CC1	-62.4
Cc1ccc2cc(C)c3nnc(SCC(=O)NCc4ccco4)n3c2c1	-25.5
COc1ccc(F)cc1C(=O)C1CCCN(Cc2ccc(O)cc2)C1 (centres unmarked)	-52
Cc1cnc(C(=O)N2CCCC(N3CCN(c4ccccc4C)CC3)C2)cn1 (centres unmarked)	1.27
O=C(O)c1ccccc1C(=O)NCc1cccnc1	-32.8
CNC(=O)c1c(NC(=O)c2ccc(S(=O)(=O)N3CCCC3)cc2)sc2c1CCN(C(C)C)C2	2.7
Cc1cccc(/C=N/n2c(C)nnc2C)c1	-0.651
CC(=O)Nc1nc(-c2cccc3ccccc23)cs1	-9.32
O=C(CSc1ncn[nH]1)Nc1ccc2c(c1)OCCO2	-26.9
Br.CCCn1c(=N)n(CC(=O)c2ccc([N+](=O)[O-])cc2)c2ccccc21	-78.5
COC(=O)C1=C(c2ccc(F)cc2OCc2ccccc2)C[C@@H]2CC[C@H]1N2C(=O)N1CCCCC1	-9.9
CCOC(=O)C1(Cc2ccccc2)CCN(CC2CC=CCC2)CC1 (centres unmarked)	-54.9
O=C(O)c1cccnc1Cl	10.7
CCC1(C)Cc2ccccc2-c2nc(NCCO)n(-c3ccc(C)cc3)c(=O)c21 (centres unmarked)	-25.1
O=C(Nc1cccc(S(=O)(=O)N2CCCCC2)c1)c1ccc2c(=O)n3c(nc2c1)CCCCC3	-64.5

Structure (SMILES)	hERG current change (%, negative = inhibition) at 10uM [%]
CCc1noc(C)c1C(=O)Nc1ccc(S(=O)(=O)N2CCCCC2)cc1	-7.54
O=C(N/N=C/c1ccncc1)c1cc([N+](=O)[O-])cc([N+](=O)[O-])c1O	4.15
CC(=O)N1CCN(Cc2nc3cc(NC(=O)c4ccccc4Cl)ccc3n2C)CC1	-20.8
CCc1cc2c(=O)nc3n(c2s1)Cc1ccccc1/C3=C(/O)c1cccc([N+](=O)[O-])c1	-4.6
Cc1nc2cc(NC(=O)N3CCC(c4ccccc4)C3)ccc2n1C (centres unmarked)	-52.4
Cc1ccc(OCCOC(=O)c2cc(S(=O)(=O)N3CCCCC3)ccc2N2CCOCC2)cc1	-9.24
NC1=NC[C@H](Cc2ccc(O)cc2)N1CCCCC1CCCCC1	-50.2
O=C(COc1ccc(Cl)cc1)N(Cc1cccs1)C1CCS(=O)(=O)C1 (centres unmarked)	-48.1
Cc1ccc(OCC(=O)NCc2ccccn2)cc1	12.4
CN(C)C(=O)c1nc2ccc(Cl)cn2c1CN1CCCC(OCc2ccccc2)C1 (centres unmarked)	-36.2
Cc1noc(C)c1COc1ccc(C(=O)OCC(=O)NCCN2C(=O)CSC2=O)cc1	-8.06
CN1CCN(S(=O)(=O)c2ccc(Nc3cccc(Cl)c3)c([N+](=O)[O-])c2)CC1	-20.7
CCOC(=O)c1ccc(/[N+]([O-])=C/c2ccccc2)cc1	0.217
CCOc1cc(CNC2CCCC2)c(Cl)cc1OCC(=O)Nc1ccccc1	-67.8
C=CCOc1ccc2oc(=O)cc(C)c2c1	-1.62
CCCCS(=O)CC(COC)OC(=O)c1ccccc1 (centres unmarked)	2.46
O=C(Cc1ccc(S(=O)(=O)N2CCOCC2)s1)N1CCN(c2cccc(C(F)(F)F)c2)CC1	-31.7
Cc1ccc(S(=O)(=O)NC(C)(C)CSc2nncn2N)cc1	9.75
O=C1CN(CC(=O)Nc2ccc(Cl)cc2)CCN1	-4.87
COc1ccc(CC(=O)NC2CC(C)(C)NC(C)(C)C2)cc1OC.Cl	16.9
COCCCn1c(SCC(=O)Nc2nnc(C)s2)nnc1-c1ccoc1C	4.33
Cc1ccc(C(=O)NC(=S)NNS(=O)(=O)c2ccc(C)cc2)cc1	3.32
CN(C)CCNS(=O)(=O)c1ccc(N2CCN(c3ccc(F)cc3)CC2)c([N+](=O)[O-])c1	-62.4
Br.CCCCn1c(=N)n(CC(=O)c2ccc([N+](=O)[O-])cc2)c2ccccc21	-71.7
CCCn1c(NCc2ccc(N(C)C)cc2)nc2ccccc21	-40.2

Structure (SMILES)	hERG current change (%, negative = inhibition) at 10uM [%]
Cc1cc(C)cc(NC(=S)N(CCN(C)C)Cc2cccs2)c1	-25.1
O=C(C1CCCN1S(=O)(=O)c1cccc2nsnc12)N1CCN(c2ccc(F)cc2)CC1 (centres unmarked)	-69.3
CN(C)CCCNC(=O)c1cc(C(=O)c2ccc(F)cc2)c[nH]1	-68.5
O=C(CSCC(=O)N1CCCc2ccccc21)Nc1nc(-c2ccccc2)cs1	12.4
COc1ccc(S(=O)(=O)Cc2ccc(C(=O)N3CCN(c4ccccn4)CC3)o2)cc1	-27.9
CC(C)(C)Nc1nc(NCc2cccnc2)nc(N2CCOCC2)n1	4.02
CC1(C)CC(=O)C=C(N2CCOCC2)C1	15.6
O=C(Nc1ccc2c(c1)OCCO2)C1CCN(C(=O)c2ccc(F)cc2)CC1	3.73
O=C(/C=C/c1ccc(OCCCF)cc1)N1CCOCC1	1.61
COc1ccc(CN(Cc2cccnc2)S(=O)(=O)c2ccc(-n3cnnn3)c(OC)c2)cc1	-46.7
O=C(COC(=O)c1cccnc1Nc1cccc(C(F)(F)F)c1)NCCN1C(=O)CSC1=O	-58.7
Cn1c(SCC(=O)c2cc(Cl)c(Cl)s2)nnc1-c1ccco1	-60.5
CN(CC(=O)Nc1ccc(F)c(F)c1F)C(=O)C1CCCC1	1.05
CS(=O)(=O)c1ccc(C(=O)Nc2cccc(-c3nc4ccccc4[nH]3)c2)cc1	16
CN(C)S(=O)(=O)c1cccc(NC(=O)COC(=O)c2cc(=O)c3ccccc3o2)c1	11.3
CCCc1cc(=O)[nH]c(SCC(=O)Nc2cc(C)on2)n1	-70.9
O=C(COC(=O)c1cc([N+](=O)[O-])ccc1N1CCOCC1)Nc1ccc(Cl)cn1	-61.5
CCOCC(=O)Nc1c(C(=O)N2CCN(c3ncccn3)CC2)oc2ccccc12	-21.4
Br.CCCCCCCCOC(=O)c1c(CSC(=N)N)n(C)c2cc(Br)c(OC(C)=O)cc12	-22.8
CC1CCCCN1C(=S)NC(=O)c1cc(Br)ccc1Cl (centres unmarked)	4.09
O=C(CSc1nnc(CNC(=O)c2ccco2)o1)Nc1ccc(F)cc1F	8.95
Cc1cc(O)c(CN2CCN(c3ccccc3)CC2)cc1C	3.98
O=c1c2ccccc2[nH]c(=S)n1CCN1CCN(Cc2ccccc2)CC1	-19.8

Source: article PMC4336329 (PLoS ONE, 2015)
